Inconclusive results are not listed. Active and inactive are the calls of the source. Unless noted, calls come from the whole dose curve; as a rule, active = well fitted curve in either direction with a large enough effect (not every such curve was filed as active); inconclusive = small, poorly fitted or top-dose-only effect, or another doubt; inactive = flat fitted curve, though single readings scatter.
Columns and labels:
[1] = molecular target: Lysosomal acid glucosylceramidase (Homo sapiens) (UniProt P04062); experiment: Glucocerebrosidase-p2 (AID 348; in the data active = potency below about 10 µM; note: potency is the fitted concentration of half-maximal effect); conditions: purified GBA, blue fluorogenic substrate, 40 min
Method in brief: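 Compounds titrated from 0.6 nM upwards against 0.2 nM enzyme in pH 5.9 citric acid/KH2PO4, taurocholate, tween-20; blue fluorogenic substrate 80 uM, 40 min room temperature, stopped and read Ex 365/Em 440 for AC50.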

[2] = AP1 Signaling Pathway (AID 357); conditions: ME-180 AP-1-bla reporter, EGF-induced, beta-lactamase ratio, 5 h; series mostly up to 17.2 µM; note: % is set by controls: 0 for no effect and ±100 for the full control effect
Method in brief: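 ME-180 cells with beta-lactamase reporter under AP-1 response element, stimulated with EC50 EGF; compounds tested in titration series, 5 h at 37 °C. CCF4 substrate added 2.5 h at room temperature; 460/530 nm emission ratio gave %activity and AC50.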

[3] = molecular target: Cytochrome P450 1A2 (Homo sapiens) (UniProt P05177); experiment: p450-cyp1a2 (AID 410; calls by dose curve; note: potency is the fitted concentration of half-maximal effect;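 for activity change, negative = inhibition: -100% = full effect of reference inhibitor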); conditions: recombinant CYP1A2, luciferin-ME demethylation, luminescence; series mostly up to 25.6 µM
Method in brief: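 20nM CYP1A2 with 100uM Luciferin-ME (at Km) in 100mM KPO4; compound preincubated 10 min, NADPH regeneration added, 60 min at room temperature. Luciferin quantified by luminescence after detection reagent; normalized to 57 uM furafylline.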

[4] = Stat Signaling Pathway (AID 446); conditions: ME-180 SIE beta-lactamase reporter, IL-6 stimulated, 5 h; series mostly up to 17.2 µM;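 note: ME-180 cervical cancer cells given 40 pM IL-6 alongside compound; SIE-controlled beta-lactamase reporter measured as 460/530 nm FRET emission ratio; % is set by controls: 0 for no effect and ±100 for the full control effect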
Method in brief: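 Reporter line: ME-180 cervical carcinoma, SIE-beta-lactamase. Treatment: compound with 40 pM IL-6, 5 hrs, 37 C, in low-serum OPTI-MEM with 10 mM HEPES pH 7.3. Detection: 460/530 nm fluorescence.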

[5] = molecular target: Glucocorticoid receptor (Homo sapiens) (UniProt P04150); experiment: GR-EFC Redistribution (AID 451; calls by dose curve; note: potency is the fitted concentration of half-maximal effect); conditions: CHO-K1 GR-EFC translocation, beta-gal luminescence, 2 h
Method in brief: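 CHO-K1 cells expressing nuclear EA and GR-ED fragments of b-gal; compounds titrated up to 46 uM final, 2 h at 37 C. GR nuclear translocation read as complemented b-gal luminescence after 1 h RT detection.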

[6] = molecular target: Mitogen-activated protein kinase 10 (Mus musculus) (UniProt Q61831); experiment: JNK3 AlphaScreen Assay (AID 530); conditions: JNK3 lysate, c-Jun phosphorylation; series mostly up to 57.1 µM;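 note: kinase came from lysate of stimulated human HepG2 cells; signal reports phosphorylation of biotinylated GST-cJun 1-79 at Ser73 with 10 µM ATP; % is set by controls: 0 for no effect and ±100 for the full control effect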
Method in brief: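 Pre-activated (IL-1β/TNFα) JNK3 in HepG2 lysates phosphorylates biotin-GST-cJun(1-79), 10 uM ATP; anti-phospho-cJun(Ser73) AlphaScreen read at room temperature, pH 7.6 Tris buffer. Compounds pre-incubated 15 min as titrations.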

[7] = molecular target: 3',5'-cyclic-AMP phosphodiesterase 4B (Homo sapiens) (UniProt Q07343); experiment: qHTS Assay for Inhibitors of PDE-IV (AID 607; active = well fitted activation curve with a large enough effect in the main read-out, with a control signal flat, not every such curve was filed as active; note: % of control where 0% means no effect); conditions: HEK293 ACTOne CNG channel cells, membrane potential fluorescence; series mostly up to 22.9 µM
Method in brief: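 Cell-based read-out of cAMP via a modified cyclic nucleotide-gated channel and membrane potential dye (535/590 nm) in HEK293 cells expressing PDE4 endogenously. Compounds tested up to 22.9 uM final; 100 uM RO 20-1724 reference.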

[8] = molecular target: Cytochrome P450 3A4 (Homo sapiens) (UniProt P08684); experiment: qHTS Assay for Activators of Cytochrome P450 3A4 (AID 885; active = well fitted curve in the direction sought with a large enough effect; an effect the other way counts as inactive or inconclusive; note: nearly all actives have a fitted effect of over 65% in size; note: potency is the fitted concentration of half-maximal effect); conditions: recombinant CYP3A4, Luciferin-PPXE luminescence, 60 min; series mostly up to 57.1 µM
Method in brief: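 Signal was normalized against complete inhibition by 57 uM ketoconazole. The reaction used 20nM CYP3A4 with 25uM Luciferin-PPXE, 10-min compound preincubation and a 60-min NADPH-supported step at RT.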

[9] = qHTS Assay for Lipid Storage Modulators (AID 1519; calls by dose curve); conditions: Drosophila S3 cells, BODIPY lipid droplet/cell ratio, laser cytometry, cells loaded with oleic acid; for activity change, negative = inhibition: at 57.5 µM (top of the series)
Method in brief: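 Cells seeded at 5,000 per well were treated with compounds over a concentration series and loaded with oleic acid (400 uM, as added). Lipid droplet fluorescence (488 nm excitation, 500-530 nm channel) was read by laser-scanning cytometry and normalized to 20 uM Triacsin C.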

[10] = Primary qHTS for small molecule stabilizers of the endoplasmic reticulum resident proteome: Secreted ER Calcium Modulated Protein (SERCaMP) assay (AID 1508630; active = well fitted curve in the direction sought with a large enough effect; an effect the other way counts as inactive or inconclusive; note: % is set by controls: 0 for no effect and ±100 for the full control effect); conditions: SH-SY5Y GLuc-SERCaMP (Gaussia luciferase released on ER calcium loss) secretion, thapsigargin, luminescence; series mostly up to 38.4 µM
Method in brief: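 GLuc-SERCaMP-expressing SH-SY5Y cells, pretreated 16 h with compound, are challenged with thapsigargin to empty ER calcium stores; after 4 h, coelenterazine is added directly to the medium and luminescence is imaged.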

[11] = tested on: HIV-1 nucleocapsid protein NCp7 (binding to TG oligonucleotide); experiment: HIV Nucleocapsid (AID 346; call rule not given here;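 note: potency is the fitted concentration of half-maximal effect; potency is for inhibitors that block NC binding and lower polarization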); conditions: HIV-1 NC / fluorescein-TGTGTGTG probe, fluorescence polarization
Method in brief: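 NCp7 100 nM + fluorescein TG4xF 10 nM; Hepes pH 7.5/250mM NaCl/1uM ZnCl2/0.004% PEG 20000; 1 hr RT; FP, 45 s exposure; oligo-only wells as negative control.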

[12] = NFAT Signaling Pathway (AID 444); conditions: Jurkat NFAT-bla M1, carbachol, beta-lactamase ratio, 5 h; at 7.69 µM (top of the series)
Method in brief: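 Jurkat cells with NFAT-driven β-lactamase reporter and co-expressed M1 receptor, stimulated with carbachol (final 1 uM, ~EC50), compound titration, 5 h at 37 °C. CCF4 loaded 1 h at RT; 460/530 nm ratio gave %activity and AC50.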

[13] = molecular target: Cytochrome P450 3A4 (Homo sapiens) (UniProt P08684); experiment: qHTS Assay for Inhibitors and Substrates of Cytochrome P450 3A4 (AID 884; active = well fitted curve in the direction sought with a large enough effect; an effect the other way counts as inactive or inconclusive; note: % is set by controls: 0 for no effect and ±100 for the full control effect; nearly all actives have a fitted effect of over 50% in size); conditions: recombinant CYP3A4, Luciferin-PPXE luminescence; series mostly up to 57.1 µM
Method in brief: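 20 nM human CYP3A4 with 25 uM Luciferin-PPXE (at KM) in 200 mM KPO4, preincubated 10 min with compound; NADPH regeneration started a 60 min RT reaction. Luciferin detected by luminescence, normalized to 57 uM ketoconazole as full inhibition.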

[14] = measured here: cell count channel max response
[15] = measured here: lipid channel max response

Chain of Cytochrome P450 3A4 (Homo sapiens) (P08684 whole entry, looked up): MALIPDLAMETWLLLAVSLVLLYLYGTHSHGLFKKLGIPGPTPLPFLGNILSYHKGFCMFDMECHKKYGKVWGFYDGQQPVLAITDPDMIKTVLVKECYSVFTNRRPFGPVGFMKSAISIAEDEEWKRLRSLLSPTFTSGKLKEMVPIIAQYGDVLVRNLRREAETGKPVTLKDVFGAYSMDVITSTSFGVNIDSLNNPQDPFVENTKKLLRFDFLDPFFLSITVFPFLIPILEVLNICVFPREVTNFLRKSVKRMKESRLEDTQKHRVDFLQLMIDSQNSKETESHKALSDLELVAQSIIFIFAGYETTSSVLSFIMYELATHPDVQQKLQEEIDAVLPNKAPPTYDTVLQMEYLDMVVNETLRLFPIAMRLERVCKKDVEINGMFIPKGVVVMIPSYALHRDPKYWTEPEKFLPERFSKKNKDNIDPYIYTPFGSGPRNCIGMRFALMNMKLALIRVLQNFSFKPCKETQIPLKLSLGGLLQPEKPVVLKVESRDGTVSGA
Chain of Glucocorticoid receptor (Homo sapiens) (P04150 whole entry, looked up, the tested form may be a part): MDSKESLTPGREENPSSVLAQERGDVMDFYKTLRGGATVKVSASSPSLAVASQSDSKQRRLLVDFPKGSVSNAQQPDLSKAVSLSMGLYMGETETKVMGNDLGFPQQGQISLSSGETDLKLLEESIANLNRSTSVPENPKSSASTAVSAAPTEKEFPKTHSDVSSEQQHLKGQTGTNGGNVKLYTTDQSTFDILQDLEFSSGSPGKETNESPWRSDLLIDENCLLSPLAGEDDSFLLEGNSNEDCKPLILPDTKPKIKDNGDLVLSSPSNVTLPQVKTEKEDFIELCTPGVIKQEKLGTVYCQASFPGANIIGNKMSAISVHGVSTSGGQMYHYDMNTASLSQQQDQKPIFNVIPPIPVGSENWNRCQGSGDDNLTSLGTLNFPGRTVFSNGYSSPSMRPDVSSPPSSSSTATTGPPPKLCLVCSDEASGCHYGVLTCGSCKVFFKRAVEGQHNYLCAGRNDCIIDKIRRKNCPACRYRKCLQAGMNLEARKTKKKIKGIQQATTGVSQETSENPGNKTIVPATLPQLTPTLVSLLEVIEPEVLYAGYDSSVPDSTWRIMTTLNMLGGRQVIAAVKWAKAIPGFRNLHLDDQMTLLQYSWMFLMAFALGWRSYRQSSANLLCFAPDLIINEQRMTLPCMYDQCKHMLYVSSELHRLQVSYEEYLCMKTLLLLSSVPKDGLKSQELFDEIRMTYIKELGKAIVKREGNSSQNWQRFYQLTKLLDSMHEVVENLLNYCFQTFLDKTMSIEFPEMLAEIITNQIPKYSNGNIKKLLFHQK
Chain of 3',5'-cyclic-AMP phosphodiesterase 4B (Homo sapiens) (Q07343 whole entry, looked up): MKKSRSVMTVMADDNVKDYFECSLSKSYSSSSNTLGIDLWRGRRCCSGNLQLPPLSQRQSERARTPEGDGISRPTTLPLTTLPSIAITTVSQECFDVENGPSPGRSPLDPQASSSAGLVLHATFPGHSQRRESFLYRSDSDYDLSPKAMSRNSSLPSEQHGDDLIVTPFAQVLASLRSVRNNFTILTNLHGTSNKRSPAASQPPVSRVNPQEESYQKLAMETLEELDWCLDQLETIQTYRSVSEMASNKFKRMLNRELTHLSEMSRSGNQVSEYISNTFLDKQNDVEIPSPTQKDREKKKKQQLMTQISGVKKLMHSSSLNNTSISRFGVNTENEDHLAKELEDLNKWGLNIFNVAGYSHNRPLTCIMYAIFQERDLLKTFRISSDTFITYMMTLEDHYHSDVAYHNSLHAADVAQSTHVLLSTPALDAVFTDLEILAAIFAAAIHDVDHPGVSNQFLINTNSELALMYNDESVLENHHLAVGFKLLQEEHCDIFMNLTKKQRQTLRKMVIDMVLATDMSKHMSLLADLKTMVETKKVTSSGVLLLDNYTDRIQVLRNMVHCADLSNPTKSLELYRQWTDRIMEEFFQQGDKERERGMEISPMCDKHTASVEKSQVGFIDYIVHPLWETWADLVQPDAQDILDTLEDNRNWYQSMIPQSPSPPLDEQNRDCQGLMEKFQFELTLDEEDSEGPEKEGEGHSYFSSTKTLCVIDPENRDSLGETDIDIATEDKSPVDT
Chain of Cytochrome P450 1A2 (Homo sapiens) (P05177 whole entry, looked up): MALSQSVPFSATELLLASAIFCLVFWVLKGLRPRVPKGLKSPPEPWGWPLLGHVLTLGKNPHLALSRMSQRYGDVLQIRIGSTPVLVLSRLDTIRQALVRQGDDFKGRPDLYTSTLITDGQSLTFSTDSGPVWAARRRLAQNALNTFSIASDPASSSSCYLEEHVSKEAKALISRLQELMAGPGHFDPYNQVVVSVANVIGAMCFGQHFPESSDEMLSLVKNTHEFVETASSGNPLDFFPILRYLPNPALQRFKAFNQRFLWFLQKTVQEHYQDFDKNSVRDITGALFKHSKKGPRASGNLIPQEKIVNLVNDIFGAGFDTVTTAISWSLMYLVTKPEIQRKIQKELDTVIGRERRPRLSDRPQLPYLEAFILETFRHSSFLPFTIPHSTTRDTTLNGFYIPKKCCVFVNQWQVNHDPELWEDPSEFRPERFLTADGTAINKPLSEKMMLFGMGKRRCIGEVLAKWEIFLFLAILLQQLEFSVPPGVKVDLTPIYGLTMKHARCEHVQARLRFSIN
Chain of Lysosomal acid glucosylceramidase (Homo sapiens) (P04062 whole entry, looked up): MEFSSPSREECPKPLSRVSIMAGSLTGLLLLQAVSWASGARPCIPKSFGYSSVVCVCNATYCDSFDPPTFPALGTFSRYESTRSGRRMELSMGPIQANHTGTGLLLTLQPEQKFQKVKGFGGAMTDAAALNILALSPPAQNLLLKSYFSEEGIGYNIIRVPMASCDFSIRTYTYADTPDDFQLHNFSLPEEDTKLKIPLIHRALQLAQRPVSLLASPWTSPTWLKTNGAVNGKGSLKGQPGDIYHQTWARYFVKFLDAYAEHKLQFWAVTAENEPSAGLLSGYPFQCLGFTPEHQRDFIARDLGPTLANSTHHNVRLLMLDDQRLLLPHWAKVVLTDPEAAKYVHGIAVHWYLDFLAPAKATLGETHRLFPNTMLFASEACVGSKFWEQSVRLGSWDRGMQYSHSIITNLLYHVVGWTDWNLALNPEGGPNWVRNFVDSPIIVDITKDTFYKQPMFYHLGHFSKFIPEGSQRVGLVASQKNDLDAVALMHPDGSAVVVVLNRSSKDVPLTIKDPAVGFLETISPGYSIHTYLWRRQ

Row | SMILES | Potency [1] | outcome [2] | Potency [3] | outcome [4] | Potency [5] | outcome [6] | Potency [7] | Potency [8] | activity change, negative = inhibition [9] | max response [9, 14] | max response [9, 15] | outcome [10] | Potency [11] | activity change, negative = inhibition [12] | Potency [13]
1 | O=C(c1csnn1)N1CCC2(CC1)CN(Cc1ccncc1)C2 | > 11.4 µM (inactive) | inactive | 10 µM (active) | inactive | > 46 µM (inactive) | inactive | inactive | inactive | 4.72% (inactive) | 6.9% | 14.2% | inactive |  |  | 
2 | Cc1noc(C)c1C(=O)N1CCC2(CCCN(CC(C)C)C2)CC1 | > 11.4 µM (inactive) | inactive | inactive | inactive | > 46 µM (inactive) | inactive | inactive |  | 1.67% (inactive) | -5.22% | -1.22% | inactive |  |  | 
3 | O=C(c1ccco1)N1CCC[C@@]2(CCN(Cc3ccncc3)C2)C1 | > 11.4 µM (inactive) | inactive | 3.98 µM (active) | inactive | > 46 µM (inactive) | inactive | inactive | inactive | 3.05% (inactive) | 6.21% | 9.36% | inactive | > 20 µM (inactive) | -1.52% (inactive) | 
4 | O=C(Nc1ccccc1)N1CC2(CCN(C(=O)Oc3ccccc3)CC2)C1 | > 11.4 µM (inactive) | inactive | 20 µM (active) | inactive | > 46 µM (inactive) | inactive |  | 15.8 µM (active) | 7.64% (inactive) | 9.38% | 22.2% | inactive | > 20 µM (inactive) | 23.8% (inactive) | inactive
5 | O=C(Nc1cccc(F)c1)N1CC2(CCNCC2)C1 | > 11.4 µM (inactive) | inactive | inactive | inactive | > 46 µM (inactive) | inactive | inactive |  | 3.38% (inactive) | 6.28% | 12.8% | inactive | > 20 µM (inactive) |  | 
6 | O=C(Nc1ccccc1)N1CC[C@@]2(CCCNC2)C1 | > 11.4 µM (inactive) | inactive |  | inactive | > 46 µM (inactive) | inactive | inactive |  | -3.27% (inactive) | 4.57% | 3% | inactive | > 20 µM (inactive) | 19.4% (inactive) | 
7 | CN1CCCC2(CCN(C(=O)c3csnn3)CC2)C1 | > 11.4 µM (inactive) | inactive | inactive |  | > 46 µM (inactive) | inactive |  |  | -1.92% (inactive) | -8.1% | -6.49% | inactive |  | -27.8% (inactive) | 
